# PubChem BioAssay (NCATS)
# Inconclusive results are not listed. Unmarked numbers belong to inactive results. The source made the active and inactive calls. Calls come from the whole dose curve; as a rule, active = well fitted inhibition curve with a large enough effect; inconclusive = small, poorly fitted or top-dose-only effect; inactive = no such curve, though single readings can be large or run the other way.
# Target: Cytochrome P450 1A2 (Homo sapiens) (UniProt P05177)
# Experiment: qHTS for inhibitors of CYPIA2 against the NCATS DSHEA and TCM libraries (AID 1919976);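 for activity change, negative = inhibition: light from luciferin formed by CYP1A2 from a pro-luciferin substrate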
# Conditions: recombinant CYP1A2 enzyme activity, luminescence; series mostly up to 37 µM; activity change, negative = inhibition: at the top concentration
# From the text: Assay Development and Screening Technology Laboratory (ADST)
# National Center for Advancing Translational Sciences (NCATS), Rockville, MD
# National Institute of Health (NIH), Bethesda, Maryland
# Dietary Supplements and Natural Products have minor oversight of their safety and efficacy. We assembled a collection of Dietary Supplements and Natural Products (DSNP) as well as Traditional Chinese Medicinal (TCM) Plant extracts, which were screened against an in vitro panel of assays, including a liver cytochrome p450 enzyme panel, CAR/PXR signaling pathways, and P-gp transporter assays, to assess their activity. This pipeline facilitated the interrogation of Natural Product-Drug Interaction (NaPDI) through prominent metabolizing pathways. In addition, we compared the activity profiles of the DSNP/TCM substances with those of an approved drug collection. Many of the approved drugs have well-annotated mechanisms of action (MOA) while the MOAs for most of the DSNP and TCM samples remain unknown. Based on the premise that compounds with similar activity profiles tend to share similar targets or MOA, we clustered the library activity profiles to identify overlap with the NCATS Pharmaceutical Collection to predict the MOAs of the DSNP/TCM substances. Overall, we highlight four significant bioactivity profiles (measured by p-values) as examples of this prediction. To assess broad cytotoxicity, we employed screening against a HepG2 cell line. In addition, transporter-mediated drug interactions are utilized in the characterization of DDIs using a P-glycoprotein (P-gp) assays. To profile potential P-gp activity, a differential cell viability was measured against two cell lines: a parental KB-3-1 human cervical adenocarcinoma cell line and the drug-resistant subline KB-8-5-11 that overexpresses P-gp.
# To this end, we profiled both collections for potential CAR and/or PXR activity, employing a previously published 1536-well qHTS assay.
# [1] Lee TD, et al. A High-Throughput Screen of a Library of Therapeutics Identifies Cytotoxic Substrates of P-glycoprotein. Mol Pharmacol. Nov 2019;96(5):629-640. doi:10.1124/mol.119.115964
# PROTOCOL TABLE (as described by Inglese J, Shamu CE and Guy RK. 2007)
# SEQUENCE No. (e.g., 1, 2, 3, etc.); […] (e.g., Cells, Incubation, Reagent, etc.); VALUE; DESCRIPTION.
# 1; Reagent; 2 uL; cytochrome P450 enzyme and luciferin substrate or buffer only, white solid-bottom Greiner plate.
# 2; Compounds and control; 16 nL; Kalypsis pintool (Wako USA) equipped with a 1536-well pin head to transfer to the assay plates.
# 3; Incubation; 15 min; room temperature.
# 4; Reagent; 2 uL; nicotinamide adenine dinucleotide phosphate (NADPH).
# 5; Incubation; 30 - 45 min; room temperature in the dark.
# 6; Reagent; 4 uL; P450-Glo assay detection reagent.
# 7; Centrifuge; 1000 RPM; 15 seconds.
# 8; Incubation; 30 min; room temperature.
# 9; Read; Luminescence; ViewLux plate reader.
# NOTES (numbers refer to Sequence numbers above)
# 1. A 2 uL mixture of corresponding enzymes and luciferin substrate (final concentrations CYP enzyme-specific and pro-luciferin substrate-specific) or minus-enzyme (assay buffer conditions supplied by the manufacturer for respective enzyme isoform; typically, 100 mM KPO4) and luciferin substrate were dispensed using a BioRAPTR FRD (Beckman Coulter, Brea, CA) into columns of a 1536-well white solid-bottom medium binding plate (Greiner Bio-One, Monroe, NC). Five isoforms of cytochrome P450 were used (CYP1A2, CYP2C9, CYP2C19, CYP2D6, and CYP3A4).
# 2. […] Intraplate controls furafylline (CYP1A2), sulfaphenazole (CYP2C9), ketoconazole (CYP2C19), quinidine (CYP2D6), and ketoconazole (CYP3A4) were used correspondingly.
# 3. Assay plates were incubated at room temperature for 15 min.
# 4-5. […]
# % is set by controls: 0 for no effect and ±100 for the full control effect; potency is the fitted concentration of half-maximal effect.
# Sequence of Cytochrome P450 1A2 (Homo sapiens) (P05177 whole entry, looked up): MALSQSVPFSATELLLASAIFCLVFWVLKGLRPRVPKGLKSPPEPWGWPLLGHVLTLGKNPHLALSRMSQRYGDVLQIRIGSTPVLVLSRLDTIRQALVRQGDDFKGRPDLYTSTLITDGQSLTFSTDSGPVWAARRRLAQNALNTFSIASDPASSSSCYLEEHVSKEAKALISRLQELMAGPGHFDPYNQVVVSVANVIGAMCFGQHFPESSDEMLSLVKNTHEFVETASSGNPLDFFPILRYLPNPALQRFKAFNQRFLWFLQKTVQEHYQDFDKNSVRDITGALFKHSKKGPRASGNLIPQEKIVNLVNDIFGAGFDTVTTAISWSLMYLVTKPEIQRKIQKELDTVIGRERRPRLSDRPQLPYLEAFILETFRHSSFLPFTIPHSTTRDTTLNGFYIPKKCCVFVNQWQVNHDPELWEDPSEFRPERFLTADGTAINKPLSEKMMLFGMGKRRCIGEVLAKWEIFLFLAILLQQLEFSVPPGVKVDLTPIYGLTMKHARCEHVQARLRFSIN
SMILES,"activity change, negative = inhibition",Potency
CC1(C)C2CCC1(C)C(O)C2 (stereo not given),19.9%,–
COc1ccc(-c2coc3cc(O[C@@H]4O[C@H](CO)[C@@H](O)[C@H](O)[C@H]4O)ccc3c2=O)cc1,-7.63%,–
O=C(O)CC(O)(C(=O)O)C(O)C(=O)O (stereo not given),18.2%,–
C[C@@H]1OC(O[C@H]2[C@H](O)[C@@H](O)[C@H](OC[C@H]3O[C@@H](OC(=O)[C@]45CCC(C)(C)C[C@@H]4C4=CCC6[C@@]7(C)CC[C@H](OC8OC[C@H](O)[C@H](O)[C@H]8OC8O[C@@H](C)[C@H](O)[C@@H](O)[C@H]8O)[C@@](C)(CO)C7CC[C@@]6(C)[C@]4(C)CC5)[C@H](O)[C@@H](O)[C@@H]3O)O[C@@H]2CO)[C@H](O)[C@H](O)[C@H]1O (stereo not given in full),-0.112%,–
O=C(O[C@@H]1Cc2c(O)cc(O)cc2O[C@@H]1c1ccc(O)c(O)c1)c1cc(O)c(O)c(O)c1,6.68%,–
O=C(/C=C/c1ccc(O)c(O)c1)O[C@H]1[C@H](O)C[C@](O)(C(=O)O)C[C@H]1OC(=O)/C=C/c1ccc(O)c(O)c1,-1.31%,–
CC1(C)CC[C@]2(C(=O)O)CC[C@]3(C)C(=CCC4[C@@]5(C)CC[C@H](O)[C@@](C)(CO)C5CC[C@]43C)[C@H]2C1 (stereo not given in full),8.68%,–
CCCCCCCCCCCCCCCCCCCCCCCCCCCCCCO,15.7% [at 4.62 µM],–
CC(C)=CCCC(C)=CCCC(C)=CCCC=C(C)CCC=C(C)CCC=C(C)C,5.87%,–
CC(=O)O[C@H]1[C@H](O[C@H]2CC[C@]34C[C@]35CC[C@]3(C)[C@@H]([C@@]6(C)CC[C@@H](C(C)(C)O)O6)[C@@H](O)C[C@@]3(C)[C@@H]5C[C@H](O[C@@H]3O[C@H](CO)[C@@H](O)[C@H](O)[C@H]3O)[C@H]4C2(C)C)OC[C@@H](O)[C@@H]1O,-14.4%,–
C[C@@H]1O[C@@H](OC[C@H]2OC(Oc3c(-c4ccc(O)c(O)c4)oc4cc(O)cc(O)c4c3=O)[C@H](O)[C@@H](O)[C@@H]2O)[C@H](O)[C@H](O)[C@H]1O (stereo not given in full),21.1%,–
CCCCCCCCCCCCCCCCCCCCCC(=O)O,7.06%,–
CC(C)[C@H](C)CC[C@@H](C)[C@H]1CC[C@H]2[C@@H]3CC=C4C[C@@H](O)CC[C@]4(C)[C@H]3CC[C@]12C,4.43%,–
CC(C)=CCCC(C)(OC1OC(COC2OC(CO)C(O)C2O)C(O)C(O)C1O)C1CCC2(C)C1C(O)CC1C3(C)CCC(OC4OC(CO)C(O)C(O)C4OC4OC(CO)C(O)C(O)C4O)C(C)(C)C3CCC12C (stereo not given),6.09%,–
CC1=C2[C@H](/C=C(\C)C(=O)O)CC[C@@H](C)[C@H]2CC1,-31.3%,–
C=CC(=C)CCC=C(C)C,8.97%,–
CC(C)=CCC[C@](C)(O[C@@H]1O[C@H](CO)[C@@H](O)[C@H](O)[C@H]1O)[C@H]1CC[C@]2(C)[C@@H]1[C@H](O)C[C@@H]1[C@@]3(C)CC[C@H](O)C(C)(C)[C@@H]3[C@@H](O[C@@H]3O[C@H](CO)[C@@H](O)[C@H](O)[C@H]3O[C@@H]3O[C@@H](C)[C@H](O)[C@@H](O)[C@H]3O)C[C@]12C,11%,–
CN(CC(=O)O)C(=N)N,29.8% [at 112 µM],–
C=C1CC/C=C(/C)CC[C@@H]2[C@@H]1CC2(C)C,–,3.55 µM (active)
CC1=CC[C@H](C(C)C)C=C1,-2.8% [at 63.1 µM],–

SMILES,"activity change, negative = inhibition",Potency
CC(=O)OC/C=C/c1ccccc1,–,28.2 µM (active)
C=C/C(C)=C/C/C=C(\C)CCC=C(C)C,-29% [at 63.1 µM],–
CC[C@H](CC[C@@H](C)[C@H]1CCC2C3CCC4C[C@@H](O)CC[C@]4(C)C3CC[C@@]21C)C(C)C (stereo not given in full),16.7%,–
OCC1=C[C@@H](O)[C@@H]2C=CO[C@@H](OC3O[C@H](CO)[C@@H](O)[C@H](O)[C@H]3O)[C@H]12 (stereo not given in full),2.27%,–
CCCCCCCCCC=O,2.02% [at 63.1 µM],–
C=C1C[C@@]23CC[C@H]4[C@@](C)(CCC[C@@]4(C)C(=O)O[C@@H]4O[C@H](CO)[C@@H](O)[C@H](O)[C@H]4O[C@@H]4O[C@H](CO)[C@@H](O)[C@H](O)[C@H]4O)[C@@H]2CC[C@]1(O[C@@H]1O[C@H](CO)[C@@H](O)[C@H](O)[C@H]1O[C@@H]1O[C@H](CO)[C@@H](O)[C@H](O)[C@H]1O)C3,4.74%,–
COc1ccccc1/C=C/C=O,–,25.1 µM (active)
CCCCC/C=C/C(=O)CCc1ccc(O)c(OC)c1,–,15.8 µM (active)
O=C(/C=C/c1ccc(O)c(O)c1)O[C@@H]1CC(C(=O)O)=C[C@@H](O)[C@H]1O,-1.13%,–
C=C1CC[C@H]2C[C@@H]1C2(C)C,12.2% [at 63.1 µM],–
CC(C)(O)[C@@H]1CC[C@](C)([C@@H]2[C@H](O)C[C@]3(C)C4C[C@@H](O[C@H]5O[C@@H](CO)[C@H](O)[C@@H](O)[C@@H]5O)C5C(C)(C)[C@H](O[C@H]6OC[C@H](O)[C@@H](O)[C@@H]6O)CC[C@]56CC46CC[C@@]23C)O1 (stereo not given in full),17.4%,–
COc1ccc(C(=O)O)cc1,18.6% [at 63.1 µM],–
O=C(/C=C/c1ccc(O)c(O)c1)O[C@@H]1C[C@](O)(C(=O)O)C[C@@H](O)[C@H]1O,-16.1%,–
C=C1C[C@@]23CC[C@H]4[C@@](C)(CCC[C@@]4(C)C(=O)O[C@@H]4O[C@H](CO)[C@@H](O)[C@H](O)[C@H]4O)[C@@H]2CC[C@]1(O[C@@H]1O[C@H](CO)[C@@H](O)[C@H](O[C@@H]2O[C@H](CO)[C@@H](O)[C@H](O)[C@H]2O)[C@H]1O[C@@H]1O[C@@H](C)[C@H](O)[C@@H](O)[C@H]1O)C3,61.6%,–
CC12CC3(O)OC(O1)C1(COC(=O)c4ccc(O)cc4)C3CC21OC1OC(CO)C(O)C(O)C1O (stereo not given),-1.25%,–
O=C(/C=C/c1ccc(O)c(O)c1)OC1[C@H](O)CC(O)(C(=O)O)C[C@@H]1O (stereo not given in full),4.25%,–
COc1ccc(/C=C/c2cc(OC)cc(=O)o2)cc1,–,10 µM (active)
CCCCCCCC/C=C\CCCCCCCCCCCCCC(=O)O,-3.69%,–
CCCCCC(=O)CC,46% [at 112 µM],–
OCCc1ccc(O)cc1,4.11% [at 63.1 µM],–
